Screening data as filed in PubChem BioAssay.
Hits are enriched below; roughly 15% of the tested compounds scored in any of these assays.
Gal4-VP16 FLuc – Gal4-VP16 reporter inhibition counter-screen | Drosophila S2 Gal4-VP16 UAS-luciferase, luminescence, 20 h | Potency, µM (top dose mostly 53.6 µM), most hits filed as inhibitors | 3.5% of 310,000 active | AID 2546;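 also: Gal4-VP16 expression switched on by copper sulfate through the metallothionein promoter; nearly all actives have a fitted effect of over 50% in size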
TDP1 cell noCPT – qHTS for Inhibitors of human tyrosyl-DNA phosphodiesterase 1 (TDP1): qHTS in cells in absence of CPT. Potency, µM (top dose mostly 46.2 µM), actives largely listed as inhibitors. 15% of 420,000 active. DT40 Tdp1-/- hTDP1 cells, no CPT, ATP luminescence, 48 h; also: nearly all actives have a fitted effect of over 55% in size
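Seeded 400 DT40-hTDP1 cells/well (vehicle DMSO, no 20 nM CPT); pinned compounds; ≥48 hr at 37 °C; CellTiter-Glo luminescence as viability measure.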
DT40 TDP1 CPT – growth inhibition of DT40 Tdp1-/-;hTDP1 cells with camptothecin (screen for TDP1 inhibitors) | chicken DT40 Tdp1-/-;hTDP1 cells + 20 nM CPT, ATP luminescence, 48 h | Potency, µM (titrated, usually from 46.2 µM), most hits filed as inhibitors | 12% of 420,000 active | AID 686979; also: nearly all actives have a fitted effect of over 55% in size
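Cell growth measured by CellTiter-Glo luminescence after a minimum 48 h, 37 C compound exposure with 20 nM CPT in Tdp1-knockout DT40 cells stably expressing hTDP1, seeded 400/well; qHTS titration format.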
RORg inh – blocks mouse ROR gamma transcriptional activity | Potency, µM (titrated, usually from 53.6 µM), most hits filed as inhibitors | 5.4% of 310,000 active | Drosophila S2 Gal4-RORgamma UAS-luciferase reporter, 20 h | P51450; also: nearly all actives have a fitted effect of over 60% in size
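Luciferase reporter read in Schneider cells carrying Gal4-RORγ (mouse) and UAS-Photinus luciferase; cells given compound 1 h before 700 uM copper sulfate induction, then incubated 20 h at ambient temperature.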
12-LOX inh – inhibitors of human 12S-lipoxygenase ALOX12; purified 12hLO, xylenol orange hydroperoxide absorbance; Potency, µM (top dose mostly 108 µM), hits mostly inhibitors; 1.1% of 580,000 active
Target sequence (P18054 whole entry, looked up): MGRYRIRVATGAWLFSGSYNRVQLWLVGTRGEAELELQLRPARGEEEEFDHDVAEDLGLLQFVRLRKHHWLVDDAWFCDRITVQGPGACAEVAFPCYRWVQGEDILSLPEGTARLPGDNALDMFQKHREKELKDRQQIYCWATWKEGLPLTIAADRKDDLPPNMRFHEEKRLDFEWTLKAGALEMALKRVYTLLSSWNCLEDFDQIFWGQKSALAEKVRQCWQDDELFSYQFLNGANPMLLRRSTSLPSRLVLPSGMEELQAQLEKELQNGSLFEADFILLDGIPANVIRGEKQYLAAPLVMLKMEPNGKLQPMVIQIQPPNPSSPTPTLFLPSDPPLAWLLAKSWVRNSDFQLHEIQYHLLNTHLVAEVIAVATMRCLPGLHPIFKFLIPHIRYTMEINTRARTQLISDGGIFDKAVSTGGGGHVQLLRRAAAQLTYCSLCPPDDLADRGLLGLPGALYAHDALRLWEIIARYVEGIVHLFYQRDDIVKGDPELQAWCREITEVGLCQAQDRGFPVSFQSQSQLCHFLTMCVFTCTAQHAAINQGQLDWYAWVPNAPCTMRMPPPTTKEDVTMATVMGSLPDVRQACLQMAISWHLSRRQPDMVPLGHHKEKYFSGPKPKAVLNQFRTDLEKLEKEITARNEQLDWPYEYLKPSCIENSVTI
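Purified human 12hLO at 150 nM in 25 mM Hepes, 0.01% Triton X-100, pH 7.0, preincubated 15 min at room temperature with compound. Reaction started with 40 uM arachidonic acid, 30 min at room temperature. Hydroperoxide measured by Fe-xylenol orange, 573/405 nm absorbance ratio.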
ELG1 DNA repair – blocks ELG1-dependent DNA repair in HEK293T cells. HEK293T ELG1-luciferase reporter, luminescence, 16 h; DNA damage induced by 5-fluorouridine. Potency, µM (highest dose often 46.1 µM), most hits filed as inhibitors. 2.3% of 330,000 active; also: nearly all actives have a fitted effect of over 55% in size
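Quantitative HTS, concentration-response format. 2,000 cells/well co-treated with 5-fluorouridine and compound, 16 hr in 5% CO2 at 37 °C; ONE-Glo luminescence read after 30 min.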
Numbers stand for hits. Calls follow the shape of the dose curve; as a rule, active = well fitted curve in the direction sought with a large enough effect; inconclusive = small, poorly fitted or top-dose-only effect, or another doubt; inactive = no such curve, though single readings can be large; an effect the other way counts as inactive or inconclusive.

`N/C(=N\c1nc2c(c(=O)[nH]1)CCCC2)Nc1ccccc1Sc1ccccc1` gave Gal4-VP16 FLuc inactive, TDP1 cell noCPT 20µM, DT40 TDP1 CPT 11.2µM, RORg inh inconclusive, 12-LOX inh inactive and ELG1 DNA repair inconclusive.
For CC(=O)Oc1ccc2c(=O)c(-c3ccc4c(c3)OCCCO4)c(C)oc2c1 the results were 12-LOX inh inactive.
For OC(CC#CCN1CCCCCC1)(c1ccccc1)c1ccc(-c2ccccc2)cc1 (stereo not drawn) the results were 12-LOX inh 17.8µM.
`CN(C)C(=O)C1CCCN1S(=O)(=O)c1c(Cl)cccc1Cl` (stereo not drawn) gave 12-LOX inh inactive.
`CCOC(=O)c1cc(-c2cccs2)nc2onc(C)c12` gave Gal4-VP16 FLuc inactive, TDP1 cell noCPT inactive, DT40 TDP1 CPT inactive, RORg inh inactive, 12-LOX inh inactive and ELG1 DNA repair inactive.
COc1ccc(-c2noc(C(=O)O)c2[C@@H](C)NC(=O)Nc2ccccc2)cc1 was read as 12-LOX inh inactive.
Screening Cc1ccc2c(c1)nnn2C1CCN(S(=O)(=O)c2ccc(C(=O)N3C(C)CCCC3C)cc2)CC1 (stereo not drawn) returned Gal4-VP16 FLuc 15.8µM, TDP1 cell noCPT 9.2µM, DT40 TDP1 CPT 9.2µM, RORg inh inconclusive, 12-LOX inh inconclusive and ELG1 DNA repair inconclusive.
`CC[C@]1(O)CC2CN(CCc3c([nH]c4ccccc34)[C@@](C(=O)OC)(c3cc4c(cc3OC)N(C)[C@H]3[C@@](O)(C(N)=O)[C@H](O)[C@]5(CC)C=CCN6CC[C@]43[C@@H]65)C2)C1` (stereo partly drawn) gave TDP1 cell noCPT 0.34µM and DT40 TDP1 CPT 0.34µM.
For COc1cc(NC(=O)Nc2nc(C(N)C3CCCCC3)cs2)cc(OC)c1OC (stereo not drawn) the results were TDP1 cell noCPT 23.1µM, DT40 TDP1 CPT 16.4µM and 12-LOX inh inactive.
Screening CCO[C@@H]1OC(C(=O)NCc2nc3ccccc3[nH]2)=C[C@H](C)[C@H]1CCCO returned Gal4-VP16 FLuc inactive, TDP1 cell noCPT inconclusive, DT40 TDP1 CPT inactive, RORg inh inactive, 12-LOX inh inactive and ELG1 DNA repair inconclusive.
O=C(NC(=S)NCCC1=CCCCC1)c1cccs1 was read as 12-LOX inh 11µM.
`COCCn1c(C)cc(C(=O)COc2ccc(N(C)S(=O)(=O)c3ccc(C)cc3)cc2)c1C` gave TDP1 cell noCPT inconclusive, DT40 TDP1 CPT 18µM, 12-LOX inh inconclusive and ELG1 DNA repair inconclusive.
For CCCn1nc(C(=O)NCC2CCCCC2)c2ccccc2c1=O the results were 12-LOX inh inactive.
For O=C(Nc1cccc(Cl)c1)c1ccc2sc([C@@H]3O[C@H](CO)[C@H](O)[C@H](O)[C@H]3O)nc2c1 the results were TDP1 cell noCPT inactive, DT40 TDP1 CPT inactive and 12-LOX inh inactive.
Screening CC(=O)Nc1ccc(OCCCNC(=O)c2c(-c3ccccc3)noc2C)cc1 returned Gal4-VP16 FLuc inactive, TDP1 cell noCPT 15µM, DT40 TDP1 CPT inconclusive, RORg inh inconclusive, 12-LOX inh inactive and ELG1 DNA repair inconclusive.
Screening COc1ccccc1C1C=C(c2ccc(C(C)C)cc2)Nc2nnnn21 (stereo not drawn) returned TDP1 cell noCPT inconclusive, DT40 TDP1 CPT inconclusive and 12-LOX inh inactive.
`COC(=O)c1cc(Nc2cc(C)c3c(O)cccc3n2)cc(C(=O)OC)c1` gave Gal4-VP16 FLuc inactive, TDP1 cell noCPT 13µM, DT40 TDP1 CPT 21µM, RORg inh inconclusive, 12-LOX inh inactive and ELG1 DNA repair inconclusive.
Screening COc1ccc(C)cc1NC(=O)Cn1cc(S(=O)(=O)Cc2ccccc2Cl)c2ccccc21 returned TDP1 cell noCPT 21µM, DT40 TDP1 CPT inconclusive and 12-LOX inh inconclusive.
Screening CCCc1nc2ccccc2n2c(-c3cccc(C)c3)c3c(=O)n(C)c(=O)n(C)c3c12 returned TDP1 cell noCPT 8.2µM, DT40 TDP1 CPT inconclusive and 12-LOX inh inconclusive.
Screening CC1(Oc2cccc(F)c2)CCN(Cc2ccc(-c3ccccc3)o2)C1 (stereo not drawn) returned TDP1 cell noCPT inconclusive, DT40 TDP1 CPT 23µM and 12-LOX inh inconclusive.
